Measured values as given in PubChem BioAssay AID431 (Sanford-Burnham Center for Chemical Genomics, 2006).
About 1,100 (1.7%) of roughly 63,000 compounds were called active.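 How the source made its calls: active means compounds whose percent cytotoxicity in the single-dose primary screen, scaled between solvent and toxic-drug controls, exceeds 50; inactive means the rest.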 What follows is part of a selection rich in actives, with near analogues and random picks from the rest. Results with a measured potency or affinity are listed apart.

Assay: viability loss of HPDE-C7K cells – cell-based, fluorescence, HTS, primary screen (AID 431);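 further: 0% = DMSO solvent wells and 100% = doxorubicin-treated wells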
Settings: HPDE-C7K KRASV12 cells, Alamar Blue viability, 48 h; at 10 µM; active compounds read high

| SMILES | cytotoxicity |
| --- | --- |
| Cn1c(COc2ccccc2)nnc1SCC(=O)Nc1ccc2c(c1)OCO2 | 9.4% (inactive) |
| N#Cc1c(NC(=O)CN2CCOCC2)oc(-c2ccccc2)c1-c1ccccc1 | 10.6% (inactive) |
| CCOC(=O)c1ccc(NC(=O)N2CCc3ccccc32)cc1 | 16.1% (inactive) |
| CCOc1ccccc1NC(=O)Cn1nnc(C(=O)Nc2ccccc2Cl)c1N | 3.6% (inactive) |
| O=C(COc1cc(=O)n2c(n1)SCCC2)c1ccccc1 | -1.2% (inactive) |
| CCCn1c(C)nc2c(c1=O)c1nc3ccccc3nc1n2CCC1=CCCCC1 | 16.1% (inactive) |
| COc1ccc(-c2nc(CS(=O)CC(=O)NCC3CCCO3)c(C)o2)cc1 (centres undefined) | -1.7% (inactive) |
| O=C(NCN1C(=O)C2C3C=CC(C3)C2C1=O)Nc1nccs1 (centres undefined) | -8.1% (inactive) |
| COc1cc(-c2nnc3sc(-c4ccncc4)nn23)cc(OC)c1OC | -1.5% (inactive) |
| O=C(Nc1ccc(Cl)cc1)c1cc2nc(-c3ccco3)cc(C(F)(F)F)n2n1 | 69.4% (active) |
| Cc1cccc(CN2CCN(C(=O)c3ccccc3F)CC2)c1 | -6.8% (inactive) |
| CCOC(=O)Cc1nnc2c(Nc3ccc(C)cc3)nc3nonc3n12 | -14% (inactive) |
| COc1cccc(-c2nc(NC(C)(C)C)c3ccccc3n2)c1O | 20.9% (inactive) |
| CC1(C)Cc2c(sc3c2c(=N)n(Cc2ccco2)c(=O)n3CC(=O)Nc2ccc(Cl)cc2)CO1 | 52.6% (active) |
| Cn1cc(Cl)c(C(=O)Nc2cccc(Cl)c2Cl)n1 | -18.7% (inactive) |
| Cc1cccc2cc(CN(CC3CCCO3)C(=O)c3ccncc3)c(=O)[nH]c12 (centres undefined) | 7.7% (inactive) |
| Nc1ccc(-c2nc3ccccc3[nH]2)cc1 | -4.1% (inactive) |
| Cc1cccc(OCC(=O)OCC(=O)c2c(N)n(C)c(=O)n(C)c2=O)c1 | 3% (inactive) |
| COc1ccc(OC)c(C2CC(=O)c3c([nH]c(C(=O)OC(C)C)c3C)C2)c1 (centres undefined) | 51.6% (active) |
| Cc1nc(NC(=O)c2ccco2)sc1C(=O)Nc1ccc(Br)cc1 | 84% (active) |
| CCc1cccc(Nc2cc(C)nc3ncnn23)c1 | -4.4% (inactive) |
| Cc1ccc2c(c1)[nH]c1c(=O)n(CCCN3CCOCC3)cnc12 | -20.9% (inactive) |
| CCOC(=O)CC(=O)Nc1nc2ccccc2s1 | -6.8% (inactive) |
| O=C1c2ccncc2C(=O)N1C1CCCCC1 | 2.8% (inactive) |
| CCOc1ccc(-c2nc(N)nc(C)c2-c2ccc(OC)c(OC)c2)c(O)c1 | 9.6% (inactive) |

| SMILES | cytotoxicity |
| --- | --- |
| CN=CC1=C(O)c2ccccc2C1=O | -1.7% (inactive) |
| COC(=O)C1=C(C)N(c2cccc(Cl)c2)C(=O)C1 | -6.2% (inactive) |
| O=C(O)c1cc(NCc2c(F)cccc2Cl)ccc1N1CCOCC1 | -14.3% (inactive) |
| COC(=O)C1=C(C)n2nnnc2NC1c1cc2ccccc2o1 (centres undefined) | 4.4% (inactive) |
| Cn1nc(-c2ccc(Cl)cc2)c2cc(C(=O)N3CCN(c4ccccn4)CC3)sc21 | -7.2% (inactive) |
| Cc1ccc(S(=O)(=O)c2c(C)nn(C(C)(C)C)c2OC(=O)c2ccco2)cc1 | 5.7% (inactive) |
| COc1cc2nc(-c3ccccc3)nc(N3CCCC3)c2cc1OC | 27.3% (inactive) |
| COCCn1nnnc1CN1CCC(NC(=O)c2ccc(Br)cc2)CC1 | -2.4% (inactive) |
| COc1ccc(CCNc2nnc(Sc3nnnn3-c3ccccc3)s2)cc1OC | 68.8% (active) |
| O=C(NC1CCCCC1)c1ccc(S(=O)(=O)NCc2ccco2)cc1 | -0.5% (inactive) |
| Cc1cc(C)nc(SCc2nnc(SCc3ccccc3Cl)o2)n1 | -16.5% (inactive) |
| CCCc1nc(N2CCCC2)c(C#N)c2c1CCCC2 | 87.9% (active) |
| O=S(=O)(c1ccc(-c2ccccc2)cc1)N1CCOCC1 | 3.5% (inactive) |
| CCCN(C#N)c1nc(NCC)nc(NC(C)C)n1 | -9.4% (inactive) |
| CC1(C(=O)NC2CCCC2)CCC(=O)N1CCC1=CCCCC1 (centres undefined) | -21.1% (inactive) |
| Cc1ccc(S(=O)(=O)CC(c2ccccc2)N2CCOCC2)cc1 (centres undefined) | -3.6% (inactive) |
| CCc1ccc2[nH]c(=O)c(CN(CCO)C(=O)NCc3ccccc3)cc2c1 | -4.1% (inactive) |
| O=C(O)c1ccccc1C(=O)N1CCN(c2cccc(Cl)c2)CC1 | 0.5% (inactive) |
| O=C(NCc1ccc2c(c1)OCO2)c1cnc2n(c1=O)CCS2 | 11.4% (inactive) |
| O=C(Nc1cnn(Cc2ccc(F)cc2)c1)c1cc2nc(-c3ccco3)cc(C(F)(F)F)n2n1 | 48.5% (inactive) |
| O=C(CCCn1c(=S)[nH]c2cc3c(cc2c1=O)OCO3)N1CCN(c2ncccn2)CC1 | -12.6% (inactive) |
| COCc1cc(=O)[nH]c(Nc2nc(C)c3ccc(C)cc3n2)n1 | 2.4% (inactive) |
| Cc1oc(-c2ccc(Cl)cc2)nc1CN1CCC(C(=O)N2CCN(c3ccccn3)CC2)CC1 | 8% (inactive) |
| O=C1N=c2ccccc2=C1c1sc(=S)n(CC2CCCO2)c1O (centres undefined) | 20.6% (inactive) |
| CCOC(=O)c1[nH]c2c(c1C)C(=O)CC(c1ccco1)C2 (centres undefined) | 59.2% (active) |

| SMILES | cytotoxicity |
| --- | --- |
| CCCNc1nc2c(c(=O)[nH]c(=O)n2C)n1Cc1ccc(F)cc1 | 8.2% (inactive) |
| COc1cc2c(C#N)c(N3CCN(c4ccccc4OC)CC3)nc(N)c2c(N)n1 | 57.2% (active) |
| CCN(Cc1ccccc1)S(=O)(=O)c1ccc(C(=O)Nc2nnc(C3CC3)o2)cc1 | 6.4% (inactive) |
| COc1ccccc1N1CCN(C(=O)c2nn(-c3ccccc3OC)c(=O)c3ccccc23)CC1 | 4.9% (inactive) |
| CC(C)c1ccc(Nc2nc(NCc3ccco3)nc(N3CCOCC3)n2)cc1 | 35.8% (inactive) |
| CCOc1ccccc1N1CCN(c2nc(N)c(C#N)c(CC#N)c2C#N)CC1 | -11.4% (inactive) |
| N#CC1=C(N)NC(SCc2ccccc2)=C(C#N)C12CCCCC2 | 78.5% (active) |
| O=C(c1ccc(COc2ccccc2Cl)o1)N1CCN(c2ccccc2)CC1 | 24% (inactive) |
| COc1ccc(C(=O)c2coc3ccc(O)c(CN4CCCCC4)c23)cc1 | 16.8% (inactive) |
| O=C(Nc1c(C(=O)NCc2ccco2)cnn1-c1ccccc1)c1cccc(F)c1 | 7.2% (inactive) |
| CC(=O)N1CCc2cc(C(=O)CN3CCN(c4cccc(Cl)c4)CC3)ccc21 | -4% (inactive) |
| Cc1cccc2cc3c(N)c(C(=O)N4CCOCC4)sc3nc12 | 68.7% (active) |
| Clc1ccc(-c2nnc(-c3ccccc3Cl)o2)cc1 | 13.7% (inactive) |
| Cc1ccc(CNc2ccc3c(c2)OCO3)c(C)c1 | 64.8% (active) |
| C=C(C)COc1ccc(-c2[nH]ncc2-c2ccc(OC)c(OC)c2)c(O)c1 | 4.1% (inactive) |
| COc1ccccc1OCc1ccc(C(=O)n2nc(C)c(Cl)c2C)o1 | -1.6% (inactive) |
| COc1cc2c(cc1NC(=O)CN1C(=O)NC3(CCc4ccccc43)C1=O)oc1ccccc12 (centres undefined) | 55% (active) |
| CCOc1ncccc1C(=O)OCC(=O)c1ccc[nH]1 | 2.7% (inactive) |
| CCN(CC)CCNC(=O)c1cc2c(=O)n(C)c3ccccc3c2n1C | -20% (inactive) |
| CCOC(=O)C1=C(CSc2nc3c(cc2C#N)CCC3)OC(N)=C(C#N)C1c1ccccc1 (centres undefined) | 108% (active) |
| CC(c1ccccc1)n1cc(C(=O)NCc2ccccn2)nn1 (centres undefined) | -7.5% (inactive) |
| COc1ccc2c(c1)OC(O)(C(F)(F)F)CC2=O (centres undefined) | -1.5% (inactive) |
| CCN1CCc2c(C#N)c(N3CCOCC3)nc(NCc3ccccc3)c2C1 | -1.3% (inactive) |
| COc1ccc(-c2cc(C(F)(F)F)nc(SCC(=O)Nc3cc(C)on3)n2)cc1 | -11.8% (inactive) |
| COc1ccc(C(C(=O)NC(C)(C)C)N(Cc2ccco2)C(=O)CCC(=O)Nc2cc(C)on2)cc1 (centres undefined) | -10% (inactive) |

| SMILES | cytotoxicity |
| --- | --- |
| COc1ccccc1NC(=O)c1cc2n(n1)C(C(F)(F)F)CC(c1ccc3c(c1)OCO3)N2 (centres undefined) | 41.8% (inactive) |
| CCCn1c(SCC(=O)NC(C)(C)C)nnc1C(C)C | -5.9% (inactive) |
| COc1cccc2[nH]c3c(N4CCN(Cc5ccc6c(c5)OCO6)CC4)ncnc3c12 | 44.8% (inactive) |
| Cc1c(C(=O)OC(C)C)[nH]c2c1C(=O)CCC2 | 18% (inactive) |
| OCCN1CCN(c2nc(-c3ccccc3)c3cc(Cl)ccc3n2)CC1 | 130% (active) |
| CS(=O)(=O)N1CCc2cc(S(=O)(=O)N3CCN(Cc4ccc5c(c4)OCO5)CC3)ccc21 | 7.7% (inactive) |
| O=C(NCc1ccc2c(c1)OCO2)c1ccc(-c2ccc(Cl)cc2)o1 | 61.3% (active) |
| Cc1csc2ncc(C(=O)NCc3ccccn3)c(=O)n12 | -11.8% (inactive) |
| COc1ccc(CCn2c(-n3nc(C)cc3C)nc3c2c(=O)[nH]c(=O)n3C)cc1 | 52.6% (active) |
| O=c1c2c3c(sc2ncn1/N=C/c1ccco1)CCCC3 | 1.1% (inactive) |
| O=C(CSc1nc2ccccc2c(=O)n1Cc1ccco1)NCc1ccco1 | -11.8% (inactive) |
| COc1ccc(C(=O)Nc2cccc(C)c2)cc1S(=O)(=O)N1CCOCC1 | 15.9% (inactive) |
| c1ccc(-c2nnc3sc(-c4csc5c4CCCC5)nn23)cc1 | 71.6% (active) |
| Cc1cc(C(=O)CSc2nnc(NCc3ccccc3)s2)c(C)n1C | 65.2% (active) |
| CCOC(=O)c1c(CN2CCN(C)CC2)n(C)c2cc(Br)c(OC)cc12 | -8.5% (inactive) |
| COc1ccccc1NS(=O)(=O)c1ccc(NC(C)=O)cc1 | 1.6% (inactive) |
| COc1ccc(-c2cc(C(F)(F)F)nc(N3CCCCC3)n2)cc1OC | -2.6% (inactive) |
| O=C(Nc1ccc2oc(-c3ccccc3)nc2c1)c1cccnc1 | 34.5% (inactive) |
| COc1ccc2c(c1)CCc1c(C(=O)NCc3ccc(F)cc3)noc1-2 | 1.6% (inactive) |
| O=C(O)CSC1CC(=O)N(c2cccc(Cl)c2)C1=O (centres undefined) | -10.2% (inactive) |
| COCCCN1C(=O)c2[nH]nc(-c3cc(C)cc(C)c3O)c2C1c1ccc(O)c(OC)c1 (centres undefined) | 12% (inactive) |
| Clc1ccc(-c2noc(CN3CCCC3)n2)cc1 | -4.3% (inactive) |
| CC1(C)CC(=O)c2cc(C(=O)N3CCN(CCO)CC3)c(=O)n(-c3ccc(Cl)cc3)c2C1 | -8.4% (inactive) |
| Nc1nnc(SCc2cccnc2)s1 | -0.3% (inactive) |
